Measured values from the supplement of paper PMC4466140.

Biological target: AgAbp1
Test: SPOT peptide array binding signal intensity (averaged, normalized) (arbitrary units (background-subtracted, floor 0; scale differs between SH3 domains)); higher = stronger binding of the SH3 domain to the peptide
Experimental: (§1)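 GST-tagged SH3 domains from S. cerevisiae (Sc), A. gossypii (Ag), C. albicans (Ca) and S. pombe (Sp) were incubated at 10 ug/ml overnight at 4 C on cellulose SPOT membranes carrying 292 synthetic 15-mer peptides mined from the S. cerevisiae proteome (cysteines replaced by serines). Binding was detected with anti-GST antibody, HRP secondary and chemiluminescence, quantified with Genespotter, and reported as normalized spot intensities averaged over biological replicates.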

Binder	SPOT peptide array binding signal intensity
SKAKRPKFLLDLQIK	32.5

Biological target: AgBbc1
Test: as above
Experimental: as §1

Binder	SPOT peptide array binding signal intensity
SKAKRPKFLLDLQIK	2

Biological target: AgBem1-D1
Test: as above
Experimental: as §1

Binder	SPOT peptide array binding signal intensity
SKAKRPKFLLDLQIK	60

Biological target: AgBzz1-D1
Test: as above
Experimental: as §1

Binder	SPOT peptide array binding signal intensity
SKAKRPKFLLDLQIK	38

Biological target: AgBzz1-D2
Test: as above
Experimental: as §1

Binder	SPOT peptide array binding signal intensity
SKAKRPKFLLDLQIK	29.5

Biological target: AgCyk3
Test: as above
Experimental: as §1

Binder	SPOT peptide array binding signal intensity
SKAKRPKFLLDLQIK	10

Biological target: AgFus1
Test: as above
Experimental: as §1

Binder	SPOT peptide array binding signal intensity
SKAKRPKFLLDLQIK	152

Biological target: AgHof1
Test: as above
Experimental: as §1

Binder	SPOT peptide array binding signal intensity
SKAKRPKFLLDLQIK	16.5

Biological target: AgHse1
Test: as above
Experimental: as §1

Binder	SPOT peptide array binding signal intensity
SKAKRPKFLLDLQIK	154

Biological target: AgLsb1
Test: as above
Experimental: as §1

Binder	SPOT peptide array binding signal intensity
SKAKRPKFLLDLQIK	2.75

Biological target: AgLsb4
Test: as above
Experimental: as §1

Binder	SPOT peptide array binding signal intensity
SKAKRPKFLLDLQIK	16

Biological target: AgMyo5
Test: as above
Experimental: as §1

Binder	SPOT peptide array binding signal intensity
SKAKRPKFLLDLQIK	0.25

Biological target: AgNbp2
Test: as above
Experimental: as §1

Binder	SPOT peptide array binding signal intensity
SKAKRPKFLLDLQIK	11

Biological target: AgRvs167
Test: as above
Experimental: as §1

Binder	SPOT peptide array binding signal intensity
SKAKRPKFLLDLQIK	3.33

Biological target: AgSho1
Test: as above
Experimental: as §1

Binder	SPOT peptide array binding signal intensity
SKAKRPKFLLDLQIK	15

Biological target: AgSla1-D1-D2
Test: as above
Experimental: as §1

Binder	SPOT peptide array binding signal intensity
SKAKRPKFLLDLQIK	214

Biological target: AgSla1-D3
Test: as above
Experimental: as §1

Binder	SPOT peptide array binding signal intensity
SKAKRPKFLLDLQIK	5.5

Biological target: CaAbp1-D1
Test: as above
Experimental: as §1

Binder	SPOT peptide array binding signal intensity
SKAKRPKFLLDLQIK	502

Biological target: CaAbp1-D2
Test: as above
Experimental: as §1

Binder	SPOT peptide array binding signal intensity
SKAKRPKFLLDLQIK	337

Biological target: CaBbc1
Test: as above
Experimental: as §1

Binder	SPOT peptide array binding signal intensity
SKAKRPKFLLDLQIK	80.8

Biological target: CaBem1-D1
Test: as above
Experimental: as §1

Binder	SPOT peptide array binding signal intensity
SKAKRPKFLLDLQIK	13.5

Biological target: CaBzz1-D1
Test: as above
Experimental: as §1

Binder	SPOT peptide array binding signal intensity
SKAKRPKFLLDLQIK	110

Biological target: CaBzz1-D2
Test: as above
Experimental: as §1

Binder	SPOT peptide array binding signal intensity
SKAKRPKFLLDLQIK	127

Biological target: CaCyk3
Test: as above
Experimental: as §1

Binder	SPOT peptide array binding signal intensity
SKAKRPKFLLDLQIK	19

Biological target: CaFus1
Test: as above
Experimental: as §1

Binder	SPOT peptide array binding signal intensity
SKAKRPKFLLDLQIK	510

Biological target: CaHof1
Test: as above
Experimental: as §1

Binder	SPOT peptide array binding signal intensity
SKAKRPKFLLDLQIK	0.5

Biological target: CaHse1
Test: as above
Experimental: as §1

Binder	SPOT peptide array binding signal intensity
SKAKRPKFLLDLQIK	≤ 0

Biological target: CaLsb1
Test: as above
Experimental: as §1

Binder	SPOT peptide array binding signal intensity
SKAKRPKFLLDLQIK	≤ 0

Biological target: CaLsb4
Test: as above
Experimental: as §1

Binder	SPOT peptide array binding signal intensity
SKAKRPKFLLDLQIK	3.5

Biological target: CaMyo5
Test: as above
Experimental: as §1

Binder	SPOT peptide array binding signal intensity
SKAKRPKFLLDLQIK	2

Biological target: CaNbp2
Test: as above
Experimental: as §1

Binder	SPOT peptide array binding signal intensity
SKAKRPKFLLDLQIK	72
KLSRGRYGLPLSSRP	110

Biological target: CaRvs167
Test: as above
Experimental: as §1

Binder	SPOT peptide array binding signal intensity
SKAKRPKFLLDLQIK	1.67
KLSRGRYGLPLSSRP	6.5

Biological target: CaRvs167-3
Test: as above
Experimental: as §1

Binder	SPOT peptide array binding signal intensity
SKAKRPKFLLDLQIK	40.8
KLSRGRYGLPLSSRP	13.5

Biological target: CaSho1
Test: as above
Experimental: as §1

Binder	SPOT peptide array binding signal intensity
SKAKRPKFLLDLQIK	148
KLSRGRYGLPLSSRP	59.5

Biological target: CaSla1-D1-D2
Test: as above
Experimental: as §1

Binder	SPOT peptide array binding signal intensity
SKAKRPKFLLDLQIK	11
KLSRGRYGLPLSSRP	≤ 0

Biological target: CaSla1-D3
Test: as above
Experimental: as §1

Binder	SPOT peptide array binding signal intensity
SKAKRPKFLLDLQIK	≤ 0
KLSRGRYGLPLSSRP	0.25

Biological target: ScAbp1
Test: as above
Experimental: as §1

Binder	SPOT peptide array binding signal intensity
SKAKRPKFLLDLQIK	19
KLSRGRYGLPLSSRP	24

Biological target: ScBbc1
Test: as above
Experimental: as §1

Binder	SPOT peptide array binding signal intensity
SKAKRPKFLLDLQIK	3.5
KLSRGRYGLPLSSRP	8.5

Biological target: ScBem1-D1
Test: as above
Experimental: as §1

Binder	SPOT peptide array binding signal intensity
SKAKRPKFLLDLQIK	9
KLSRGRYGLPLSSRP	14

Biological target: ScBzz1-D1
Test: as above
Experimental: as §1

Binder	SPOT peptide array binding signal intensity
SKAKRPKFLLDLQIK	33
KLSRGRYGLPLSSRP	21

Biological target: ScBzz1-D2
Test: as above
Experimental: as §1

Binder	SPOT peptide array binding signal intensity
SKAKRPKFLLDLQIK	24
KLSRGRYGLPLSSRP	20

Biological target: ScCyk3
Test: as above
Experimental: as §1

Binder	SPOT peptide array binding signal intensity
SKAKRPKFLLDLQIK	51
KLSRGRYGLPLSSRP	59

Biological target: ScFus1
Test: as above
Experimental: as §1

Binder	SPOT peptide array binding signal intensity
SKAKRPKFLLDLQIK	268
KLSRGRYGLPLSSRP	102

Biological target: ScHof1
Test: as above
Experimental: as §1

Binder	SPOT peptide array binding signal intensity
SKAKRPKFLLDLQIK	≤ 0
KLSRGRYGLPLSSRP	≤ 0

Biological target: ScHse1
Test: as above
Experimental: as §1

Binder	SPOT peptide array binding signal intensity
SKAKRPKFLLDLQIK	486
KLSRGRYGLPLSSRP	754

Biological target: ScLsb1
Test: as above
Experimental: as §1

Binder	SPOT peptide array binding signal intensity
SKAKRPKFLLDLQIK	≤ 0
KLSRGRYGLPLSSRP	89

Biological target: ScLsb2
Test: as above
Experimental: as §1

Binder	SPOT peptide array binding signal intensity
SKAKRPKFLLDLQIK	≤ 0
KLSRGRYGLPLSSRP	7

Biological target: ScLsb3
Test: as above
Experimental: as §1

Binder	SPOT peptide array binding signal intensity
SKAKRPKFLLDLQIK	6
KLSRGRYGLPLSSRP	16

Biological target: ScLsb4
Test: as above
Experimental: as §1

Binder	SPOT peptide array binding signal intensity
SKAKRPKFLLDLQIK	2
KLSRGRYGLPLSSRP	15

Biological target: ScMyo3
Test: as above
Experimental: as §1

Binder	SPOT peptide array binding signal intensity
SKAKRPKFLLDLQIK	1.5
KLSRGRYGLPLSSRP	6

Biological target: ScMyo5
Test: as above
Experimental: as §1

Binder	SPOT peptide array binding signal intensity
SKAKRPKFLLDLQIK	1
KLSRGRYGLPLSSRP	8.5

Biological target: ScNbp2
Test: as above
Experimental: as §1

Binder	SPOT peptide array binding signal intensity
SKAKRPKFLLDLQIK	62
KLSRGRYGLPLSSRP	86.5

Biological target: ScPex13
Test: as above
Experimental: as §1

Binder	SPOT peptide array binding signal intensity
SKAKRPKFLLDLQIK	4.25
KLSRGRYGLPLSSRP	7.25

Biological target: ScRvs167
Test: as above
Experimental: as §1

Binder	SPOT peptide array binding signal intensity
SKAKRPKFLLDLQIK	1.67
KLSRGRYGLPLSSRP	12.8

Biological target: ScSho1
Test: as above
Experimental: as §1

Binder	SPOT peptide array binding signal intensity
SKAKRPKFLLDLQIK	398
KLSRGRYGLPLSSRP	112

Biological target: ScSla1-D1-D2
Test: as above
Experimental: as §1

Binder	SPOT peptide array binding signal intensity
SKAKRPKFLLDLQIK	27
KLSRGRYGLPLSSRP	91.5

Biological target: ScSla1-D3
Test: as above
Experimental: as §1

Binder	SPOT peptide array binding signal intensity
SKAKRPKFLLDLQIK	5
KLSRGRYGLPLSSRP	2

Biological target: SpAbp1-D1
Test: as above
Experimental: as §1

Binder	SPOT peptide array binding signal intensity
SKAKRPKFLLDLQIK	171
KLSRGRYGLPLSSRP	146

Biological target: SpBbc1
Test: as above
Experimental: as §1

Binder	SPOT peptide array binding signal intensity
SKAKRPKFLLDLQIK	1.75
KLSRGRYGLPLSSRP	2

Biological target: SpBzz1-D1
Test: as above
Experimental: as §1

Binder	SPOT peptide array binding signal intensity
SKAKRPKFLLDLQIK	346
KLSRGRYGLPLSSRP	163

Biological target: SpBzz1-D2
Test: as above
Experimental: as §1

Binder	SPOT peptide array binding signal intensity
SKAKRPKFLLDLQIK	0.5
KLSRGRYGLPLSSRP	≤ 0

Biological target: SpCyk3
Test: as above
Experimental: as §1

Binder	SPOT peptide array binding signal intensity
SKAKRPKFLLDLQIK	14.5
KLSRGRYGLPLSSRP	6.5

Biological target: SpHof1
Test: as above
Experimental: as §1

Binder	SPOT peptide array binding signal intensity
SKAKRPKFLLDLQIK	25.2
KLSRGRYGLPLSSRP	88.8

Biological target: SpHof1-2
Test: as above
Experimental: as §1

Binder	SPOT peptide array binding signal intensity
SKAKRPKFLLDLQIK	5
KLSRGRYGLPLSSRP	10.5

Biological target: SpHof1-3
Test: as above
Experimental: as §1

Binder	SPOT peptide array binding signal intensity
SKAKRPKFLLDLQIK	386
KLSRGRYGLPLSSRP	326

Biological target: SpHse1
Test: as above
Experimental: as §1

Binder	SPOT peptide array binding signal intensity
SKAKRPKFLLDLQIK	119
KLSRGRYGLPLSSRP	150

Biological target: SpLsb1
Test: as above
Experimental: as §1

Binder	SPOT peptide array binding signal intensity
SKAKRPKFLLDLQIK	1
KLSRGRYGLPLSSRP	110

Biological target: SpLsb4
Test: as above
Experimental: as §1

Binder	SPOT peptide array binding signal intensity
SKAKRPKFLLDLQIK	≤ 0
KLSRGRYGLPLSSRP	48.5

Biological target: SpMyo1
Test: as above
Experimental: as §1

Binder	SPOT peptide array binding signal intensity
SKAKRPKFLLDLQIK	≤ 0
KLSRGRYGLPLSSRP	2

Biological target: SpNbp2
Test: as above
Experimental: as §1

Binder	SPOT peptide array binding signal intensity
SKAKRPKFLLDLQIK	33.5
KLSRGRYGLPLSSRP	38

Biological target: SpPex13
Test: as above
Experimental: as §1

Binder	SPOT peptide array binding signal intensity
SKAKRPKFLLDLQIK	2.5
KLSRGRYGLPLSSRP	1

Biological target: SpRvs167
Test: as above
Experimental: as §1

Binder	SPOT peptide array binding signal intensity
SKAKRPKFLLDLQIK	≤ 0
KLSRGRYGLPLSSRP	4.33

Biological target: SpSla1-D1-D2
Test: as above
Experimental: as §1

Binder	SPOT peptide array binding signal intensity
SKAKRPKFLLDLQIK	3
KLSRGRYGLPLSSRP	≤ 0

Biological target: SpSla1-D3
Test: as above
Experimental: as §1

Binder	SPOT peptide array binding signal intensity
SKAKRPKFLLDLQIK	3
KLSRGRYGLPLSSRP	≤ 0
